AID inh = activation induced cytidine deaminase inhibition. Q9GZX7. AID deamination FRET fluorescence, UDG-coupled, 4 h. Potency, µM (top dose mostly 115 µM), most hits filed as inhibitors. hit rate 0.32% among 91,000. AID 1347428; further: nearly all actives have a fitted effect of over 25% in size
Target sequence (Q9GZX7 whole entry, looked up): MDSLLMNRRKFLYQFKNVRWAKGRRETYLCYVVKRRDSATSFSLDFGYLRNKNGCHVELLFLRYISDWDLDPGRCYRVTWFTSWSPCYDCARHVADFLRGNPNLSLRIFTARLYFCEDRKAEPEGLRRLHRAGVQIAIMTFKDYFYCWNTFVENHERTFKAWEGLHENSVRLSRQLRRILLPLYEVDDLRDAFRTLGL
UDG counter = UDG inhibition counter-screen; FRET deamination/UDG coupled assay, UDG read, 4 h; Potency, µM (titrated, usually from 115 µM), without a hit: at the top dose activity change, negative = inhibition, most hits filed as inhibitors; hit rate 0.14% among 91,000; further: nearly all actives have a fitted effect of over 65% in size
* hit, by the source's call; i = inactive; ? = inconclusive; ! = not active in a repeat; [ ] = dose if it differs, or a comment. Hits are enriched below; roughly 0.47% of the tested compounds scored in any of these assays. The call rests on the fitted dose curve; in most records, active means well fitted curve in the direction sought with a large enough effect; inconclusive means small, poorly fitted or top-dose-only effect, or another doubt; inactive means no such curve, though single readings can be large; an effect the other way counts as inactive or inconclusive. On the % scale 0 is the no-effect control and ±100 the full control effect; potency means the concentration at half of the fitted maximal effect.

SMILES | AID inh | UDG counter
COCCN1C(=O)c2ccccc2C(C(=O)Nc2ccc(F)cc2)C12CCCC2 (stereo unspecified) | i | -3.2%
CCn1cc(S(=O)(=O)c2ccc(OC)cc2)c(=O)c2cc(F)c(N3CCCCCC3)cc21 | i | -8.7%
COc1ccc(C23CC4CC(CC(C(=O)Nc5nc(C)cs5)(C4)C2)C3)cc1 | i | -1.3%
COC(=O)c1ccc(NC(=O)CN(Cc2ccccc2)S(=O)(=O)c2ccc(C)cc2)cc1 | i | 21.9%
CCc1ccccc1N(C)C(=O)c1nn(C)c2c1CSc1ccccc1-2 | ? | -4.4%[57.5 µM]
COc1cccc(/C=C/c2nc(C#N)c(NCc3ccco3)o2)c1 | i | -8.1%
Cc1cccc(N2CCN(C(=O)c3cc4ccc5cccnc5c4[nH]3)CC2C)c1 (stereo unspecified) | 35.5µM* | ?
COc1cc(NC(=O)C2=C(C)OCCS2)c(Cl)cc1C(=O)NCc1cccc(C)c1 | i | 0.0%
CCOc1ccc(-c2nn(-c3ccccc3)cc2C2NC(=O)NC(C)=C2C(=O)OC(C)C)cc1C (stereo unspecified) | 44.7µM*! | ?
CC1=C(C(=O)OC(C)(C)C)C(c2cccc(Cl)c2)NC(=O)N1 (stereo unspecified) | i | -4.4%
CCOc1ccccc1N1CC(c2nc3ccccc3n2CCCCOc2ccccc2)CC1=O (stereo unspecified) | i | -14.7%
COc1cccc(NC(=O)CSc2nc3c([nH]c4ccccc43)c(=O)n2-c2cccc(Cl)c2)c1 | i | -4.5%
COc1cc(/C=C(/C#N)c2ccc(Cl)cc2)cc(Cl)c1OCc1ccccc1C#N | i | -11.4%
COc1ccccc1Nc1nn2c(=O)c3ccc(C(=O)NCc4cccs4)cc3nc2s1 | i | -6.8%
C=Cc1ccc(Cn2c(=O)n(-c3cccc(Cl)c3)c(=O)c3c4c(sc32)CN(C(C)=O)CC4)cc1 | ? | 79.4µM*
COc1cc2c(=O)c(C(=O)c3ccc(C)c(C)c3)cn(Cc3ccc(F)cc3)c2cc1OC | 44.7µM* | -20.3%
CCCCCCCCCCCCS(=O)CC(O)CCl (stereo unspecified) | i | -1.7%
O=C(c1ccco1)N(Cc1cccs1)C1CC1 | i | -0.5%
Cc1ccc(NS(=O)(=O)c2cc(C(=O)O)cc3c2CCC3)cc1F | i | 3.7%
OCCNc1nc(Nc2cccc(Cl)c2)nc2nccnc12 | 79.4µM* | 1.3%
CCc1ccc(Nc2ncnc3c2cnn3-c2cccc(C)c2)cc1 | i | -8.0%
Cc1cc(C)c(S(=O)(=O)N2CCN(Cc3nc4ccc(C)cc4o3)CC2)c(C)c1 | ? | 89.1µM*
OCCNc1nc(Nc2ccc(Cl)c(Cl)c2)nc2nccnc12 | 35.5µM* | -3.7%
O=C(CSc1nc2ccsc2c(=O)n1-c1ccccc1)NC1CCCC1 | i | 0.8%
CCN(CC)C(=O)c1ccc2c(c1)N(Cc1c(F)cccc1Cl)C(=O)c1ccccc1S2 | 70.8µM* | -21.4%
SMILES | AID inh | UDG counter
Cc1nc2nc(SCC(=O)N(C)Cc3ccccc3)nn2c(C)c1Cc1ccccc1Cl | 44.7µM* | -15.3%
CCOC(=O)CN(Cc1cccs1)C1CC1 | i | 8.7%
CCc1cccc(NC(c2nnc(-c3ccccc3)o2)c2ccc(F)cc2Cl)c1 (stereo unspecified) | ? | 79.4µM*
CCn1c(C)cc(C(=O)COC(=O)c2csc(NCc3ccccc3)n2)c1C | i | -1.8%
O=C(CCC1CCCCC1)Nc1ccc(F)cc1 | i | -3.3%
C=Cc1ccc(Cn2c(=O)n(-c3ccccc3C)c(=O)c3c4c(sc32)CN(C(C)=O)CC4)cc1 | ? | -17.6%
COc1ccc(CNC(=O)c2cnn3c(C)c(Cc4c(F)cccc4Cl)c(C)nc23)cc1 | 35.5µM* | -17.0%
CC(C)C(C)(C#N)NC(=O)CCc1ccccc1 (stereo unspecified) | i | 8.6%
c1ccc(-c2noc(CSc3nnnn3C3CCCCC3)n2)cc1 | i | 89.1µM*
c1ccc(CN2CCC(=NNc3nncc4ccccc34)CC2)cc1 | i | 5.0%
O=S(=O)(c1cc(F)cc(F)c1)N1CCCC1c1nnc2ccccn12 (stereo unspecified) | i | -7.3%
Cc1cc(C)cc(CCCCCCCCCCCC(=O)O)c1 | 79.4µM* | -3.0%
CCC1CCCCN1S(=O)(=O)c1ccc2c(c1)CCCN2C(C)=O (stereo unspecified) | i | -0.3%
Cc1ccc(C)c(N2CCN(C(=O)c3cc4ccc5cccnc5c4[nH]3)CC2)c1 | ? | 0.0%
CC(Nc1ccc(F)cc1)C(=O)Nc1ccc(Cl)cn1 (stereo unspecified) | i | -9.2%
CCCN(CCC)CC(O)Cn1cc(/C=C/C(=O)c2ccc(C)cc2)c2ccccc21 (stereo unspecified) | 35.5µM* | -15.5%
CCCOc1ccc(-c2nn(-c3ccccc3)cc2C2NC(=O)NC(C)=C2C(=O)OC)cc1 (stereo unspecified) | ? | -22.2%

Assay outcomes from PubChem BioAssay.
